Assay outcomes (PubChem BioAssay)
Rows were chosen to be rich in hits. Some 0.66% of all compounds tested hit in one or more screens of this group.
SK-BR-3 tox 24h: SK-BR-3 proliferation inhibitors | 0.47% of 41,000 active | SK-BR-3 viability, CellTiter-Glo ATP luminescence, 24 h; stronger effect = lower value | AID 847 | viability, % at 10 µM;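 active means viability at or below the median of all test compounds minus 3 SD, in both replicates if run twice, cut at about 45% in these data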;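 further: 100% = median untreated cell wells and 0% = median positive control drug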
Htt clearance: mutant huntingtin protein clearance | HeLa Exon1htt(103Q)mCFP, aggregate imaging; zero = plate's median compound well | inhibition, % at 1.5 µM | 0.42% of 47,000 active | AID 853;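 active means inhibition of aggregate fluorescence above about 70%, also judged a hit by eye on the cell image, limit read from the data, passing the limit was not always enough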;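 further: cells exposed to compound for three days before fixation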
The depositor's hits bear a star; · = no result shown.

SMILES	SK-BR-3 tox 24h	Htt clearance
CC1CC(C)CN(CC(=O)N2CCc3[nH]c4ccccc4c3C2)C1 (centres undefined)	42.9*	·
COc1cc(C2c3c(n[nH]c3C)C(=O)N2c2ccc(Br)cc2)ccc1O (centres undefined)	91.6	-4.0
CC(C)N(C(=O)Cn1cnc2c(cnn2-c2ccccc2Cl)c1=O)C(C)C	103.2	17.4
COc1ccc(OC)c(NC(=O)Cn2cc(C(=O)c3ccco3)c3ccccc32)c1	82.9	75.8*
CCCCCCn1c(N2CCN(c3ccccc3)CC2)nc2c1c(=O)n(C)c(=O)n2C	72.2	·
O=c1[nH]c(C2CCCN(S(=O)(=O)c3ccccc3)C2)nc2c1nnn2Cc1ccccc1 (centres undefined)	·	41.4
COc1cccc(N2CCN(c3ncnc4c3[nH]c3ccccc34)CC2C)c1 (centres undefined)	59.6	·
Cc1sc2nc3n(c(=O)c2c1C)NC(=O)CC3	88.6	·
Cc1csc2nc(CCNS(=O)(=O)c3cccs3)cn12	·	-108.6
Cc1ccc2[nH]c(C)c(CN(C)C3CCN(C)CC3)c(=O)c2c1	25.6*	·
COc1ccc(OCC(=O)Nc2ccc(S(=O)(=O)N3CCOCC3)cc2)cc1	132.8	87.0*
Cc1cc(NS(=O)(=O)c2ccccc2)c(C)c(Cl)c1O	90.8	·
CCCCN(C)Cc1c(C)[nH]c2ccc(C)cc2c1=O	·	-33.0
COc1cc(SC)ccc1C(=O)Nc1ccc2c(c1)CCN2S(C)(=O)=O	88.2	·
Cc1ccc(SCc2nnc(N)s2)cc1	76.8	-6.5
Cc1nnc(SCC(=O)NC(C)(C)C)n1CCc1ccccc1	112.8	·
Cc1ccc(Nc2nc(C(=O)NCc3ccco3)cs2)cc1	70.6	·
CCOC(=O)c1ccc(NCc2ccc3c(c2)OCO3)cc1	43.1*	·
CCc1ccc(CN/C=C/C(=O)c2ccc(Br)cc2)cc1	·	-1.7
CCOc1ccc(-c2nnn(CC(=O)NCc3ccc4c(c3)OCO4)n2)cc1	·	75.7*
Cc1nc(NCC2CCCO2)[nH]c(=O)c1CCC(C)C (centres undefined)	103.2	·
COc1ccc(Br)cc1C1NC(=O)c2c(sc3c2CCN(C)C3)N1 (centres undefined)	42.8*	·
O=C(Cc1ccc(F)cc1)Nc1c2c(nn1-c1cccc(Cl)c1)CS(=O)C2 (centres undefined)	36.3*	24.7
CC(=O)N1CN(CCCn2ccnc2)Cc2c1sc1c2CCCC1	88.3	·
CCCn1c(SCC(=O)Nc2ccc3c(c2)OCCO3)nnc1-c1ccco1	82.7	·
SMILES	SK-BR-3 tox 24h	Htt clearance
Cc1ccc2nc(/C(C#N)=N/O)[nH]c2c1	94.7	-53.2
Oc1ccccc1Nc1ncnc2c1oc1ccccc12	98.7	25.9
COCCn1nnnc1C(c1cc(OC)ccc1OC)N1CCc2ccccc2C1 (centres undefined)	110.5	·
N#Cc1nc(N2CCCC2)nc(N2CCCC2)n1	114.7	72.7*
CCOc1ccc(N2C(=O)CN=C2Nc2ccccc2F)cc1	·	96.6*
O=C(CSc1nc2c(cnn2-c2ccccc2)c(=O)[nH]1)N1CCOCC1	·	28.4
COc1ccccc1N1CCN(C(=O)CSc2nc(C)c(Cc3ccccc3)c(=O)[nH]2)CC1	78.7	79.6*
CCOc1ccccc1NC(=O)CN(c1ccc(C)cc1)S(=O)(=O)c1c(C)noc1C	83.8	7.3
CC(OC(=O)c1cc2sccc2n1C)C(=O)NCc1ccc2c(c1)OCO2 (centres undefined)	97.2	·
CC(C)CC(C(=O)OCC(=O)Nc1ncc(Cl)cc1Cl)N1C(=O)c2ccccc2C1=O (centres undefined)	·	46.3
CCn1nnc(-c2ccccc2NC(=O)c2cccc(-n3cnnn3)c2)n1	41.8*	14.6
Cc1cccc(C)c1NC(=O)C(c1ccccc1)N1CCC2(CC1)OCCO2 (centres undefined)	33.7*	-62.1
Cn1c(=O)c2[nH]c(N3CCOCC3)nc2n(-c2ccccc2)c1=O	92.7	3.4
O=C(Nc1ccc2c(c1)OCO2)c1cccc(F)c1	83.2	-1.6
O=C(NCC1CCCCC1)C1CCN(C(=O)NC2CCCCC2)CC1	34.7*	-14.0
O=c1c2c3c(sc2n2cnnc2n1Cc1ccccc1)CN(Cc1ccccc1)CC3	78.7	-22.9
COc1ccc(-c2nnc3n2N=C(c2ccccc2)CS3)cc1OC	24.0*	·
CCN(CC)C(=O)c1csc(Nc2ccc(C)cc2)n1	38.2*	·
Cc1ccccc1NC(=O)CSc1nc(N)c(C#N)c(-c2cccs2)c1C#N	71.9	-0.1
COCCn1c(SCC#N)nnc1-c1ccccc1	82.5	·
O=C1NCCCC2c3cc(O)c4ccccc4c3OC12N1CCCCC1 (centres undefined)	5.1*	-45.6
Cc1n[nH]c(=O)nc1NCC1CCCO1 (centres undefined)	109.9	75.6*
Cc1nnc(SCC(N)=O)n1CCc1ccccc1	·	71.4*
Clc1ncn(C23CC4CC(CC(C4)C2)C3)n1	88.6	·
COC(=O)C1=C(C)NC(C)=C(C(=O)OC)C1c1ccc(OC(=O)c2ccco2)cc1	·	-9.2
SMILES	SK-BR-3 tox 24h	Htt clearance
COc1ccc(CCNC(=O)CSc2nc(N)c(C#N)c(-c3cccs3)c2C#N)cc1OC	58.6	71.8*
CC1(C)CC(=O)c2sc(NC(=O)CN3CCOCC3)nc2C1	90.5	-47.0
O=C(CSc1nnc(-c2ccccc2)n1Cc1ccco1)Nc1ccc(S(=O)(=O)N2CCCC2)cc1	·	83.8*
Cc1cccc(C)c1NC(=O)C(c1ccccc1)N1CCN(C(=O)c2ccco2)CC1 (centres undefined)	89.5	·
COc1ccccc1NS(=O)(=O)c1ccc(OC)c(OC)c1	28.6*	-9.2
CCOC(=O)CSc1nc(N)cc(=O)[nH]1	75.8	·
COc1ccc(C2=Nn3c(nnc3-c3ccccc3)SC2)cc1OC	106.3	·
CSc1nnc(-c2ccccc2)o1	·	66.0
O=C(NC1CC1)c1nc2c(nnn2Cc2ccccc2Cl)c(=O)[nH]1	·	-34.2
COc1ccc(OC)c(NC(=O)Cn2cc(C#N)c3ccccc32)c1	92.3	-78.4
CC(=O)c1ccc(NC(=O)C(C)Sc2nnnn2C)cc1 (centres undefined)	·	24.5
CCCCCc1c(C)nc(N2CCc3ccccc32)[nH]c1=O	90.4	58.8
CCOC(=O)CCc1c(C)c2ccc(OCc3cc([N+](=O)[O-])ccc3OC)cc2oc1=O	·	-5.8
O=C(NCc1cccs1)c1ccc2c(c1)OCCO2	72.0	-5.9
CCOc1ccc(-c2nnn(CC(=O)NCc3cccs3)n2)cc1	93.5	10.7
COc1ccc(NC2=NCC(=O)N2c2ccccc2)c(OC)c1	80.2	·
O=C1[C@@H]2CSCN2C(=O)CN1CCc1cccc(F)c1	91.7	-24.7
N#Cc1nc(N2CCCCC2)nc(N2CCOCC2)n1	88.4	·
O=c1[nH]c(C2CCCN(S(=O)(=O)c3ccccc3)C2)nc2c1nnn2Cc1ccccc1F (centres undefined)	31.2*	·
O=C(Nc1ccccc1)N1CCCc2ccccc21	·	82.7*
O=C1CCc2nc3sc4c(c3c(=O)n2N1)CCCC4	85.5	84.0*
Cc1ccc(-n2c(SCC(=O)Nc3ccc4c(c3)OCCO4)nnc2-c2ccco2)cc1	·	72.5*
CC(=O)N1CN(Cc2ccccn2)Cc2c1sc1c2CCCC1	·	82.8*
Cc1[nH]n(C(C)(C)C)c(=O)c1Sc1ccccc1	60.5	0.0
COc1ccc(N2CC(C)Cn3c2nc2c3c(=O)n(CCc3ccccc3)c(=O)n2C)cc1 (centres undefined)	93.5	·
O=C1NCCCC2c3c(cc(Br)c(O)c3Br)OC12N1CCOCC1 (centres undefined)	113.3	15.2
